Experimental findings from ChEMBL document CHEMBL4513216, “Probing the Open Global Health Chemical Diversity Library for Multistage-Active Starting Points for Next-Generation Antimalarials” (ACS Infect Dis, 2020) are described below.

The whole screen tested about 69,000 compounds, of which about 8,600 (12%) showed an effect of 50% or more. Many of the other results were omitted from the sample, so strong results are more common in it than they were.

This test has as its system Plasmodium berghei. Briefly: Screen against P. berghei liver stage (PbLuc), transformed with Luciferase, at 10uM. The format is functional, HepG2. To be noted: tested at 10 uM.
In the case of `CC(Cn1ccnc1)NC(=O)C1(c2cccc(Cl)c2)CC1` (stereo unspecified), the INHIBITION was found to be 19.4%.

As to `CC[C@@H]1N(CC2CC2)CCC[C@]12CCC(=O)N2CCOC`, the INHIBITION was 4.2%.

With `Cc1cc(C)c(C(=O)N2CCCC(O)(CN3CCCC3)C2)cc1C` (stereo unspecified), the INHIBITION is on record as 34.9%.

For the compound `CO[C@@H]1CC[C@H]2[C@H]1OCCN2C(=O)c1nn(C)c2ccccc12`, the INHIBITION is on record as -9.23%.

Consider `CN(Cc1nc(CC2CC2)no1)CC1COc2ccccc2O1` (stereo unspecified), for which the INHIBITION is 29.6%.

For `Cc1ccc(NC(=O)[C@H]2C[C@H](C(=O)O)CN(CC3CC3)C2)cn1`, the INHIBITION is on record as 39.4%.

Take `CCN1CCOCC12CCN(c1cnccn1)CC2`: the INHIBITION is 32.1%.

For `COc1ccc2c(ccn2CCC(=O)NCc2ccc(C(=O)O)cc2)c1`, the INHIBITION was 7.83%.

In the case of `O=C(O)[C@@H]1CN(C(=O)CSCC2CC2)C[C@H]1c1ccccn1`, the INHIBITION is listed as -87%.

As to `CN(Cc1nc(COc2ccccc2)no1)CC1Cc2ccccc2O1` (stereo unspecified), the INHIBITION is listed as 8.07%.

For `Cc1cc(OCc2cccc(F)c2)ccc1NC(=O)C(C)NC(N)=O` (stereo unspecified), the INHIBITION is 48.3%.

As for `O=C(NCc1ccc2[nH]c(=O)[nH]c2c1)c1ccc(CN2CCCC2)o1`, the INHIBITION was 56.2%.

Consider `CCS(=O)(=O)N1CCc2nc(N3CCOCC3)nc(N(C)C)c2CC1`, for which the INHIBITION amounted to 55.6%.

Take `CN(Cc1ccc2c(c1)OCO2)C(=O)NCCc1cnn(C)c1`: the INHIBITION is given as 28.15%.

As for `O=C1Nc2ccccc2CNC12CCN(CC1CCNC1)CC2` (stereo unspecified), the INHIBITION is given as 29.2%.

`Cc1cccc(SC2CCN(C(=O)CCCS(N)(=O)=O)CC2)c1`: the INHIBITION was 32.8%.

Consider `Cn1ncnc1NS(=O)(=O)c1ccc(F)cc1`, for which the INHIBITION is given as -3.59%.

Take `COCCNc1nc2c(c(NCC3CCOC3)n1)CCNCC2` (stereo unspecified): the INHIBITION came out at 22.3%.

Take `CCCS(=O)(=O)N1CCn2cc(CNc3ccccn3)nc2C1`: the INHIBITION came to 23.3%.

For the compound `CN1CCN(C(=O)NC2CCCC2)Cc2cccnc21`, the INHIBITION is given as -29.3%.

As for `CN(C)CC(=O)N1CCc2ncnc(-c3cncnc3)c2CC1`, the INHIBITION is on record as 6.83%.

Regarding `OC(CN1CCN(Cc2ccc(F)c(F)c2)CC1)C1CC1` (stereo unspecified), the INHIBITION is given as -48.4%.

For the compound `CC(=O)N1[C@H](Cn2cncn2)C[C@@H]2CN(CC3CC3)CC[C@@H]21`, the INHIBITION is -1.83%.

`COc1ccc(CCN2C(=O)O[C@@H]3CN(C4CCOCC4)C[C@@H]32)cc1`: the INHIBITION is -5.12%.

Take `CNc1nc(C(=O)N2CCn3nc(C(=O)OC)cc3C2)cs1`: the INHIBITION is on record as 9.16%.

In the case of `CC(C)CNC(=O)CN1C=Nc2ccccc2S1(=O)=O`, the INHIBITION came to 56.1%.

Regarding `Cc1cc(N2CCC(c3n[nH]c4nccnc34)C2)ncn1` (stereo unspecified), the INHIBITION amounted to -4.51%.

Turning to `COCCN1CCN(Cc2nccs2)[C@H]2CS(=O)(=O)C[C@H]21`, the INHIBITION is reported as 55.7%.

Consider `Fc1ccc(CN2CCCC2c2cncc(-n3ccnc3)n2)cc1` (stereo unspecified), for which the INHIBITION is 22.7%.

In the case of `COCC(C)NC(=O)CN1CCC(C)CC1` (stereo unspecified), the INHIBITION worked out at 18.4%.

Consider `CC(C)(CN1CCCC1)CN1CCC(Cn2cc(CCO)nn2)CC1`, for which the INHIBITION is -6.03%.

`CC(NC(=O)c1ccc(C#N)cn1)C1(N2CCOCC2)CCCC1` (stereo unspecified): the INHIBITION is given as 37.1%.

Regarding `CCC(CN1CCOCC1)n1cncc1-c1ccc2c(c1)CCN2CC` (stereo unspecified), the INHIBITION came to 61.9%.

On to `CC(=O)N1CCC(C)(c2cc[nH]n2)CC1`, for which the INHIBITION amounted to 35%.

Take `CC(C)N(C)C(=O)C1CCN(Cc2cnc3ccccn23)CC1`: the INHIBITION is recorded as 63.3%.

For the compound `CC(C)n1cc(CN2CCCN(C(=O)c3ccc[nH]3)CC2)cn1`, the INHIBITION stood at 52.1%.

As to `CCN(Cc1nc(C)no1)C(=O)C1CC(=O)N(Cc2cccnc2)C1` (stereo unspecified), the INHIBITION is 15.6%.

As for `CCN(Cc1nc2c(cnn2C)c(=O)[nH]1)c1ccccc1`, the INHIBITION is on record as 46.2%.

For the compound `CN1CCN(Cc2cn3c(n2)CN(Cc2cccc(F)c2)CC3)CC1`, the INHIBITION is 27.6%.

For the compound `COc1c(CNCc2ccc(CS(C)(=O)=O)cc2)c(C)nn1C`, the INHIBITION was found to be 43.2%.

In the case of `CN(CCc1cccc2ccccc12)Cc1nc(N)nc(N(C)C)n1`, the INHIBITION is 90.3%.

`CN(C)C(=O)CN1C[C@H]2CC[C@@H](C1)N(Cc1ccccc1OCCO)C2`: the INHIBITION stood at 59.7%.

On to `c1cnc(N2Cc3nccn3CC(COc3cccnc3)C2)nc1` (stereo unspecified), for which the INHIBITION is -13.2%.

On to `CN(C)S(=O)(=O)N1CC[C@]2(C[C@@H](Oc3ncccc3F)CO2)C1`, for which the INHIBITION is listed as 10.1%.

Turning to `Cc1cnc(NCC(C)(C)N2CCN(C)CC2)nc1`, the INHIBITION was 47.2%.

For `Cc1nc2cc(=O)[nH]n2c(C)c1CC(=O)Nc1cn[nH]c1`, the INHIBITION was 53.9%.

Regarding `COC(=O)C1CCN(C(=O)c2nnc3ccc(Cl)cc3n2)CC1`, the INHIBITION came to 52.4%.

In the case of `Cc1cc(C)nc(NC(=O)C(C)Oc2ccc3c(c2)OCO3)n1` (stereo unspecified), the INHIBITION worked out at 48.5%.

With `CN(Cc1cc(Br)cn1C)C(=O)c1ccsc1`, the INHIBITION was -82.2%.

In the case of `COc1ncccc1C(=O)NCCn1nc(C)ccc1=O`, the INHIBITION is reported as 3.68%.

Consider `COCCN1CCC(NCc2ccc(F)cc2F)C1` (stereo unspecified), for which the INHIBITION is listed as 25.4%.

As to `O=C(NCCN1CCCC1)c1ccc2c(-c3nccs3)noc2c1`, the INHIBITION was determined as 28.2%.

Consider `Cc1nc(C(=O)N2CCOC(Cc3ccccc3)C2)co1` (stereo unspecified), for which the INHIBITION is reported as -48.5%.

On to `CC(=O)Nc1cc(CCC2CCN(C(=O)c3ccccn3)CC2)ccn1`, for which the INHIBITION stood at 10.35%.

Consider `COCCn1ccnc1CN(Cc1ccccn1)CC(C)C`, for which the INHIBITION was 44%.

Regarding `CSCC[C@H]1CN2CCC[C@H]2CN1Cc1cn(C)nc1C`, the INHIBITION turned out to be 5.11%.

For the compound `O=C(C1CCOC1)N1C[C@H]2CN(Cc3ccccn3)C[C@H]2C1` (stereo partly specified), the INHIBITION came out at 33.5%.

As to `COC1CCN(C(=O)Cc2csc(-c3ccccc3)n2)CC1`, the INHIBITION was -55.9%.

For the compound `CCCN1CCc2nc(SCc3ccc(F)cc3)[nH]c(=O)c2C1`, the INHIBITION came out at 20%.

On to `O=C(Cn1cccnc1=O)NC(Cc1ccsc1)c1nccs1` (stereo unspecified), for which the INHIBITION is recorded as 29.3%.

For the compound `Cc1ccc(Cl)cc1NCc1nc2[nH]c(C)c(C)c(=O)n2n1`, the INHIBITION is 18.3%.

As to `O=C(N1CCCC1)N1CCc2ncnc(C3CCOC3)c2CC1` (stereo unspecified), the INHIBITION was 31.8%.

Turning to `Cc1ccc2nc(C)cc(C(=O)N3C[C@H]4CCC[C@@]4(CO)C3)c2c1`, the INHIBITION is recorded as 75.7%.

Take `COCC(=O)NCc1cc(=O)n2c(n1)CN(Cc1nccs1)CCC2`: the INHIBITION is listed as 44.8%.

For the compound `CC(C)Cn1cncc1CNC(=O)c1cccc(CC2CCNCC2)c1`, the INHIBITION is recorded as 42.3%.

`CN(CCCSc1ccccc1)C(=O)Cn1ncc(N(C)C)cc1=O`: the INHIBITION came to 31.7%.
